CYP2C19 inhib: blocks human cytochrome P450 2C19; P33261; CYP2C19 Supersomes, luciferin-H EGE luminescence, 30 min; inhibition, % at 5 µM; 96,000 tested, 21% active; AID 778;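 active = CYP2C19 inhibition above a set limit at 5 µM in the primary screen, cut at about 50% in these data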;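 note: plate controls were negative control wells for no effect and 2.5 mM tranylcypromine positive control for full effect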
Target sequence (P33261 whole entry, looked up): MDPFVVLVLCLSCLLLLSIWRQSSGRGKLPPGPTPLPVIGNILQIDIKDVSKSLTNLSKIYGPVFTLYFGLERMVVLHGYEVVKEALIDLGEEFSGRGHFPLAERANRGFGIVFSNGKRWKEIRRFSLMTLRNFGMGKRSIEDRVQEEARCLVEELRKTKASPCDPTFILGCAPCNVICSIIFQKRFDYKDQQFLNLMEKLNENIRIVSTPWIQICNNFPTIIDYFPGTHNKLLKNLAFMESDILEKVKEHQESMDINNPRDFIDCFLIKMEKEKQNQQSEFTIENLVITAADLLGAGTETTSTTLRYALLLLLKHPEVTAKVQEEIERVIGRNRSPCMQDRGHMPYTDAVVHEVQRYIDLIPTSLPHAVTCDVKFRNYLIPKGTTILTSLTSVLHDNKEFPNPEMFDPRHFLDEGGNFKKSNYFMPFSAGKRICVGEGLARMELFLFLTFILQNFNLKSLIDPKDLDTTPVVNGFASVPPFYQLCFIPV
Cav32 inh: human Cav3.2 channel inhibition, primary screen; 100,000 tested, 4% active; B-score at 10 µM; AID 449739; Cav3.2-expressing cells, Fluo-4 calcium fluorescence FDSS; active compounds read low; O95180;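 active = single-dose well whose peak fluorescence ratio is a statistical outlier from its plate by either plate-standardised score or position-corrected B-score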
CYP2C19 activ: increases human CYP2C19 enzyme activity. 96,000 tested, under 10 active. recombinant CYP2C19, luciferin-H EGE luminescence; active compounds read high; 0 = fully inhibited enzyme, 1 = untreated enzyme. activation factor at 5 µM;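 active = activation factor of at least 2 at 5 µM in the primary screen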;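 note: 0 = wells with 2.5 mM tranylcypromine and 1 = vehicle-only wells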
CYP2C9 inh: blocks human cytochrome P450 2C9; AID 777; P11712; 96,000 tested, 20% active; inhibition, % at 5 µM; CYP2C9 Supersomes, luciferin-H conversion, luminescence;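 active = blocking of liver enzyme CYP2C9 beyond about 50% at 5 µM, limit read from the data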
CYP2C9 activ: CYP2C9 (human) activation; P11712; recombinant CYP2C9, luciferin-H conversion, luminescence; active compounds read high; factor 1 = untreated enzyme, 0 = blocked; activation factor at 5 µM; 96,000 tested, 1.4% active;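 active = activation factor of 2 or more for CYP2C9 at a 5 µM dose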;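 note: 0 = sulfaphenazole-blocked wells and 1 = vehicle-only wells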
* hit, by the source's call; x = not tested or not shown. This is a sample that favours compounds with a hit; in the whole collection about 27% have one here.

SMILES	CYP2C19 inhib	Cav32 inh	CYP2C19 activ	CYP2C9 inh	CYP2C9 activ
CCc1nc(SCCO)c2oc3ccccc3c2n1	51*	-0.64	0.5	66*	0.3
CC1(C)S[C@@H]2C(C(=O)OCc3ccccc3)NC(=O)N2C1C(=O)OCc1ccccc1 (stereo partly specified)	x	-0.14	x	x	x
CCCCOc1ncnc2c1[nH]c1ccccc12	40	0.68	0.6	24	0.8
COC(=O)/C(C#N)=C1/C=Cc2ccccc2N1C	x	0.1	x	x	x
COC(=O)CSc1nnc(-c2ccco2)n1Cc1ccco1	0	1.3	1	-6	1.1
CCOC(=O)C(C(C)=O)c1c(Br)c(O)c(O)c2c(C(=O)c3ccc(C)cc3)coc12 (stereo unspecified)	32	-2.3	0.7	98*	0
O=[N+]([O-])c1cccnc1N1CCC(c2cc(-c3ccc(Cl)cc3Cl)n[nH]2)CC1	37	-0.49	0.6	85*	0.1
Cc1cc2c(ncn2C(C)C)c(N)c1C	48	0.00076	0.5	-3	1
O=S(=O)(c1ccccc1)c1nc(-c2ccco2)oc1NCCCN1CCOCC1	16	0.7	0.8	6	0.9
O=C(Nc1cccc(-c2nnc(-c3ccccc3)o2)c1)c1ccc(Br)o1	33	-0.95	0.7	69*	0.3
CCOc1ccccc1C(=O)N(CN1CCCC1=O)c1cccc(Cl)c1	5	0.8	0.9	13	0.9
CC1(c2nnc(-c3ccncc3)o2)CC(c2ccccc2)=NO1 (stereo unspecified)	x	0.14	x	x	x
COc1cccc(C(=O)NCc2ccc(N3CCN(C(=O)OC(C)(C)C)CC3)cc2)c1	23	x	0.8	44	0.6
O=C(OCCN1CCCCC1)c1ccc(O)cc1	-15	-0.97	1.2	3	1
CCCC(C)NC(=O)c1cc(Cl)ccc1OC (stereo unspecified)	44	0.32	0.6	-252	3.5*
O=S(=O)(Nc1ccc(O)c(Sc2nc3ccccc3s2)c1)c1ccc(Cl)cc1	-1	x	1	14	0.9
CC(C)[C@H](N)c1nnc(SCC(=O)c2ccc(Cl)cc2)o1	99*	-0.04	0	69*	0.3
N#Cc1nc(Cc2ccccc2)oc1N1CCC(C(N)=O)CC1	8	-0.81	0.9	5	0.9
Cc1c(C(=O)Nc2nnc(C(F)(F)F)s2)oc2ccccc12	-4	-3.6	1	63*	0.4
O=C1Nc2cc(C(=O)N3CCN(Cc4ccccc4)CC3)ccc2SC1N1CCOCC1 (stereo unspecified)	12	x	0.9	22	0.8
Cc1onc(-c2ccccc2)c1C(=O)n1nnc2ccccc21	37	1.5	0.6	56*	0.4
CCN(CC)S(=O)(=O)c1ccc2nc(NC(=O)c3cccs3)sc2c1	12	0.32	0.9	62*	0.4
CC(C)CC(NC(=O)OC(C)(C)C)c1cn([C@@H](CCCCNC(=O)OC(C)(C)C)C(=O)N2CCN(C(=O)OC(C)(C)C)CC2)nn1 (stereo partly specified)	x	-1.3	x	x	x
COC(=O)c1c(-c2ccc(Br)cc2)noc1N	78*	0.38	0.2	50	0.5
CC(C)CCNC(=O)CN(CCN1CCOCC1)C(=O)Cn1nnc(-c2ccc(F)cc2)n1	27	0.26	0.7	12	0.9
SMILES	CYP2C19 inhib	Cav32 inh	CYP2C19 activ	CYP2C9 inh	CYP2C9 activ
C=CCn1c(SCc2csc(C)n2)nc2sc3c(c2c1=O)CCCCC3	45	-2.1	0.5	88*	0.1
Cc1ccc(-n2c(Cc3ccccc3)nnc2SCC(=O)NNC(=O)Cc2ccccc2)cc1	22	-5.7*	0.8	41	0.6
OCCOCCNc1ncnc2sc(-c3ccccc3)cc12	64*	1.9	0.4	59*	0.4
CC1=C(C(=O)Nc2ccc(Br)cc2)C(c2ccco2)NC(=O)N1 (stereo unspecified)	9	0.27	0.9	2	1
Oc1ccc(/C=N/Nc2nccnc2Cl)cc1	98*	1.1	0	100*	0
CC(C)NC(=O)/C(=C/c1ccco1)c1ccccc1	-9	0.59	1.1	3	1
COC(=O)c1ccc(C23CC4(C2)[C@H](CN(CC2CCCCC2)[C@@H]4c2ccccc2)C3c2ccc(Cl)nc2)cc1 (stereo partly specified)	x	-0.47	x	x	x
COCCn1c(=NC(=O)CSC(C)=O)sc2cc(F)ccc21	46	-8.7*	0.5	28	0.7
CCN(CC)c1ccc(NC(=O)C2CCCN(S(=O)(=O)c3cnc[nH]3)C2)c(C)c1 (stereo unspecified)	4	0.53	1	22	0.8
CCOC(=O)c1cnc(SCC(=O)Nc2cc(OC)cc(OC)c2)nc1N	2	1.6	1	44	0.6
CCn1c(=O)c(C(=O)NCc2ccc(OC)c(OC)c2)c(O)c2ccccc21	40	-2.2	0.6	95*	0
Cc1nc2ccccc2c(=O)n1NC(=O)c1ccc(F)cc1Cl	-3	0.061	1	81*	0.2
Cc1cnc(C(=O)Nc2ccc(C(=O)N3CCCCC3)cc2)cn1	27	-0.0066	0.7	0	1
COc1ccc(Cn2nnnc2C(c2ccncc2)N2CCOCC2)cc1 (stereo unspecified)	90*	0.73	0.1	78*	0.2
COC(=O)c1ccc(-n2nnnc2SCC(=O)Nc2ccccc2C(=O)OC)cc1	-12	x	1.1	-6	1.1
CC(C)OP(=O)(c1ccc(N(C)C)cc1)C(O)c1ccccc1 (stereo unspecified)	39	0.36	0.6	-6	1.1
CC(=O)C(C)Oc1ccc2c3c(c(=O)oc2c1)CCCC3 (stereo unspecified)	18	0.54	0.8	18	0.8
O=C(c1coc(=O)c2ccccc12)N1CCN(Cc2ccccc2)CC1	55*	0.0029	0.4	-30	1.3
Cc1nc2sc3c(c2c(=O)o1)CCCC3	-1	0.033	1	14	0.9
CC(C)Sc1nnc([C@H](C)NC(=O)OC(C)(C)C)o1	57*	0.57	0.4	24	0.8
C=C(C)CN1C(=O)c2ccccc2C1=O	18	-1.8	0.8	3	1
FC(F)(F)c1nc(-c2cccs2)ncc1-c1nnnn1-c1ccc(Cl)cc1	-3	-4.2	1	52*	0.5
COCCCn1c(SCC(=O)N2CCCC(C)C2)nnc1-c1ccco1 (stereo unspecified)	25	0.24	0.7	20	0.8
CCCCCCCCN1[C@@H](CC(=O)OCC)c2ccc(C(F)(F)F)cc2S1(=O)=O	x	-1.9	x	x	x
COc1ccc(C2CC(c3cccc(OC)c3OC)n3nnnc3N2)cc1 (stereo unspecified)	96*	1.6	0	65*	0.3
SMILES	CYP2C19 inhib	Cav32 inh	CYP2C19 activ	CYP2C9 inh	CYP2C9 activ
O=C(c1cccc(Cl)c1)N1CCN(C2CCCCCC2)CC1	19	0.74	0.8	9	0.9
O=C(O)C1CCCN1S(=O)(=O)c1ccc2[nH]c(=O)c(=O)[nH]c2c1 (stereo unspecified)	-9	-0.4	1.1	-11	1.1
C/C=C(\C)C(=O)Nc1cccc(C2=NOC3(C2)C[C@H](C(N)=O)N(C(=O)CC#N)C3)c1 (stereo partly specified)	x	0.1	x	x	x
O=C(Cc1cccs1)N1CCN(c2ccccn2)CC1	52*	-0.64	0.5	29	0.7
CC(C)C(=O)N(c1cc2sc(=O)oc2c2ccccc12)S(=O)(=O)c1cccs1	15	-0.0087	0.8	28	0.7
COc1ccccc1OCC(=O)Nc1ccc(C(N)=O)cc1	7	-0.071	0.9	19	0.8
COc1cccc(C2C(C(N)=O)=C(C)Nc3nc(-c4ccccc4Cl)nn32)c1 (stereo unspecified)	60*	0.39	0.4	34	0.7

Screens deposited in PubChem by several laboratories.
